The structures appear in SMILES notation.

The source of these data is the supplement of paper PMC9477273.

The test system of the assay is DRIVER-selected RNA biosensor (aptazyme) pool. Briefly: maximum fold change of ribozyme cleavage across biosensor pool versus no-compound control; higher = stronger biosensor response (ligand inhibits cleavage). The following applies: 10 µM. The procedure, abridged: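 Fold change of cleavage, the ratio of cleaved:uncleaved read fractions versus a no-compound condition corrected with reference sequences, is given as the maximum over all biosensors. It was measured by CleaveSeq on a pool of 1,730 array-resynthesized ribozyme biosensors transcribed by T7 with 9 mM rNTPs for 15–30 min at 37°C in the presence of one compound at 10 µM final, added from a 10x DMSO stock. After reverse transcription at 50°C, cleaved and uncleaved products were PCR-barcoded and counted by Illumina sequencing.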
`c1sc2c(c1CN1CCC3(CC1)OCCO3)CCCC2` had a maximum fold change of 2.61.
As to `CCCCC(C(=O)N1CCCCC1)N1C(=O)c2ccccc2C1=O` (configuration not stated), the maximum fold change came out at 1.93.
In turn, `CCNC(=S)N1CCN=C1Nc1nc(C)cc(C)n1` yielded a maximum fold change of 2.17.
Regarding `Cc1c[n+]([O-])n(-c2ccc(C(=O)O)cc2)n1`, the maximum fold change amounted to 2.15.
Under `Cc1cc(C)c2c(-n3cccc3)c(C(=O)NCc3ccc4c(c3)OCO4)sc2n1` stands 5.23.
Under `CCOC(=O)C1=C(C)NC(=S)NC1c1ccc(O)c(OC)c1` (configuration not stated) stands 3.37; under `Cc1oc2ncn3nc(-c4ccc(F)cc4)nc3c2c1C`, 10.5; under `COc1cccc(C(=O)/C=C2/Nc3ncc(Br)cc3NC2=O)c1`, 5.23.
In turn, `CC(=O)N1N=C(c2c(-c3ccccc3)c3cc(Cl)ccc3[nH]c2=O)CC1c1ccco1` (configuration not stated) displayed a maximum fold change of 6.87.
Turning to `N#C/C(=Cc1c(Oc2cccc(c2)C)nc2n(c1=O)cccc2)/c1nc2c([nH]1)cccc2`, the maximum fold change amounted to 7.83.
`Cc1nc(NC(=N)NC(=O)CCN2C(=O)c3ccccc3C2=O)nc2ccccc12`: the maximum fold change came out at 8.2.
On to `CCc1ccc2oc(C(=O)N(Cc3ccccc3F)C3CCS(=O)(=O)C3)c(C)c2c1` (configuration not stated), for which the maximum fold change was found to be 4.9.
